The source of these data is publication PMC7862700, “An all-to-all approach to the identification of sequence-specific readers for epigenetic DNA modifications on cytosine”.

What all share (experiment): DAPPL (digital affinity profiling via proximity ligation, sequencing); 10 mM Tris-HCl pH 7.5, 50 mM NaCl, 1 mM DTT, 4% glycerol, room temperature, 30 min; GST-TFs on glutathione beads, 16-mer random dsDNA library, 0.1% formaldehyde crosslink after washing; high values mean tight binding
Assay [1] has as its target T1, FLI1 (Homo sapiens, UniProt Q01543 1-452).
T1 sequence: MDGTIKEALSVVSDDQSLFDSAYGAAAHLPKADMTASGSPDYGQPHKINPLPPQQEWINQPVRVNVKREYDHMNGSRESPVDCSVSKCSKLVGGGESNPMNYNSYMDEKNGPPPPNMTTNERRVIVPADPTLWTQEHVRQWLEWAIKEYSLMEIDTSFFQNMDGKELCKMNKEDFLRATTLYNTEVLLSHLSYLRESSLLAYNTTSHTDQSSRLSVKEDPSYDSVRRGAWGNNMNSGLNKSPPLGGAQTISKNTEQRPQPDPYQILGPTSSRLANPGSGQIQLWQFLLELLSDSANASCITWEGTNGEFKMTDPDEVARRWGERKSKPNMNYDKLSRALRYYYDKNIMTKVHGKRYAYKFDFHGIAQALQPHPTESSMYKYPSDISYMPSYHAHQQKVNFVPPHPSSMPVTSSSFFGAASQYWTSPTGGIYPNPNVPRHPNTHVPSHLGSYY
The following applies: protein: recombinant; tags: N-terminal GST; dsDNA, one strand shown. The essentials: (§1)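 After expression in yeast as GST fusions, human transcription factors were bound to glutathione beads, DNA-barcoded and mixed with a tag-only sample. The pools were incubated with 200 nmole of a 16-mer random double-stranded DNA library in Tris/NaCl/DTT/glycerol buffer (30 min, room temperature), washed and crosslinked with 0.1% formaldehyde. Proximity ligation with BsaI/T4 ligase ran for 1 h at 37 °C, before PCR amplification and sequencing on an Illumina NextSeq500. Binding signal is a hexamer's read frequency for a factor divided by its frequency for the tag-only sample.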

The target of assay [2] is T2, ELK1 (Homo sapiens, UniProt P19419 1-428).
T2 sequence: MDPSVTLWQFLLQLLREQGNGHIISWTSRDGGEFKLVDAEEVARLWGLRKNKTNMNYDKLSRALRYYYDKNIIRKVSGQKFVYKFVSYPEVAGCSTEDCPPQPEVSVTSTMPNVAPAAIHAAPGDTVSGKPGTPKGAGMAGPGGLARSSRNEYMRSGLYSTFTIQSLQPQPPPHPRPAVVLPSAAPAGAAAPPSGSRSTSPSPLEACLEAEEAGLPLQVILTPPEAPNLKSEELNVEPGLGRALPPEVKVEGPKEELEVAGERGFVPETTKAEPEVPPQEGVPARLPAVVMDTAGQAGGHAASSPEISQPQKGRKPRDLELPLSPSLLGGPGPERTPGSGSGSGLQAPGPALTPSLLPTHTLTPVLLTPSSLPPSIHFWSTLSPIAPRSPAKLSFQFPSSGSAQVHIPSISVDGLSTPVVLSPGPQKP
Conditions: protein: recombinant; tags: N-terminal GST; dsDNA, one strand shown. The essentials: as §1

Assay [3] concerns the target T3, GABPA (Homo sapiens, UniProt Q06546 1-454).
T3 sequence: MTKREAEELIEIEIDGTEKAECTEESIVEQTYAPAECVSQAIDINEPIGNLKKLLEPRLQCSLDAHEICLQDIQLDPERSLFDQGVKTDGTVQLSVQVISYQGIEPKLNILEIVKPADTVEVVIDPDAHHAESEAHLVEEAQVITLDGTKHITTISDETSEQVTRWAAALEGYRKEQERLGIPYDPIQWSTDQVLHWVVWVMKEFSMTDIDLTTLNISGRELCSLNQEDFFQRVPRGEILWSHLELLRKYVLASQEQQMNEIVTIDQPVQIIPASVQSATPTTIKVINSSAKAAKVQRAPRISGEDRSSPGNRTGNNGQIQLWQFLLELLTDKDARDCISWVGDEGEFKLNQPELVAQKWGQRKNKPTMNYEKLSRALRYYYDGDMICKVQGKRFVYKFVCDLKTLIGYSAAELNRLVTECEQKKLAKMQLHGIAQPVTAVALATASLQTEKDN
Conditions: protein: recombinant; tags: N-terminal GST; dsDNA, one strand shown. The essentials:
as §1

For assay [4], the target named is T4, ERG (Homo sapiens, UniProt P11308 1-479).
T4 sequence: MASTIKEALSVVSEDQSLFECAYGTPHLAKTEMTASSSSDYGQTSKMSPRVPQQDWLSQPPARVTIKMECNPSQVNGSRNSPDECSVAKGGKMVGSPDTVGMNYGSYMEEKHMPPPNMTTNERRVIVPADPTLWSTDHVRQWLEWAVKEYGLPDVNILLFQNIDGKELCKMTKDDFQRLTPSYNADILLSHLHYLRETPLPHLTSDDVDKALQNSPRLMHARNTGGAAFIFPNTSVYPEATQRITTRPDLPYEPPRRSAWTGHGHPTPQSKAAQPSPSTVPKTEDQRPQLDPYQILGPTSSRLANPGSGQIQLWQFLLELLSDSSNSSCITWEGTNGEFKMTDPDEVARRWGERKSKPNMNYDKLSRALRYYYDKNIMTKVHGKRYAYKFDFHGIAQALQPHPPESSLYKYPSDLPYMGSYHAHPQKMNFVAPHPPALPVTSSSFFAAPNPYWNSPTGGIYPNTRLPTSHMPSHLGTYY
The following applies: protein: recombinant; tags: N-terminal GST; dsDNA, one strand shown. The gist of the method:
as §1

Assay [5] concerns the target ELF1 (Homo sapiens, UniProt P32519 1-619). The following applies: protein: recombinant; tags: N-terminal GST; dsDNA, one strand shown. The essentials:
as §1

The target in assay [6] is T5, EHF (Homo sapiens, UniProt Q9NZC4 1-300).
T5 sequence: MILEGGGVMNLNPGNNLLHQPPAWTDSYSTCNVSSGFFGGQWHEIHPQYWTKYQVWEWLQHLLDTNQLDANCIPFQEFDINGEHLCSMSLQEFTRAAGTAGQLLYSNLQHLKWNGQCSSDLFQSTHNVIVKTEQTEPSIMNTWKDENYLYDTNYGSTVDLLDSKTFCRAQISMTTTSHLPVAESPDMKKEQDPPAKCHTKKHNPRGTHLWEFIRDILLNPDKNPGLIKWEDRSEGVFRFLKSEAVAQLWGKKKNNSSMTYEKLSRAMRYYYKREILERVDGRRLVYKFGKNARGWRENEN
The following applies: protein: recombinant; tags: N-terminal GST; dsDNA, one strand shown. The gist of the method: as §1

The target in assay [7] is SPI1 (Homo sapiens, UniProt P17947 1-270). The following applies: protein: recombinant; tags: N-terminal GST; dsDNA, one strand shown. The gist of the method:
as §1

The target in assay [8] is SPIB (Homo sapiens, UniProt Q01892 1-262). The following applies: protein: recombinant; tags: N-terminal GST; dsDNA, one strand shown. The gist of the method:
as §1

Assay [9] has as its target T6, ELK3 (Homo sapiens, UniProt P41970 1-407).
T6 sequence: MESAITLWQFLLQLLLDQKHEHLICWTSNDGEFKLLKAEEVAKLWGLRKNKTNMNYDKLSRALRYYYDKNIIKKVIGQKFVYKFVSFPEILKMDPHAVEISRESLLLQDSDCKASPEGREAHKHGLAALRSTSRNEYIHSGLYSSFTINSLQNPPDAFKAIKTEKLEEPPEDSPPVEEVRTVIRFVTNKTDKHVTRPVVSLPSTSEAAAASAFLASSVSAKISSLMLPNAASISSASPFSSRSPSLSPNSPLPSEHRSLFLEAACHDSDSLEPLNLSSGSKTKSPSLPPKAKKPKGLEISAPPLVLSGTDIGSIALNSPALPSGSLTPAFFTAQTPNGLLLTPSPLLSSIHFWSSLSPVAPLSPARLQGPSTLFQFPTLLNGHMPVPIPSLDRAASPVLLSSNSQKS
Conditions: protein: recombinant; tags: N-terminal GST; dsDNA, one strand shown. The gist of the method:
as §1

The target of assay [10] is T7, FEV (Homo sapiens, UniProt Q99581 1-238).
T7 sequence: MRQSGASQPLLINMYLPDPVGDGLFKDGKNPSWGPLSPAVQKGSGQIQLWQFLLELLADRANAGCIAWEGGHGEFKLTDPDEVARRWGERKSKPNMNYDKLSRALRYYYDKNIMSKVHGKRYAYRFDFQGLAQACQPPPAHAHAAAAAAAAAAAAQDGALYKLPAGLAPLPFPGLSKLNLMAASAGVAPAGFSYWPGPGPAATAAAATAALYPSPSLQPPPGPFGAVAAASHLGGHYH
The following applies: protein: recombinant; tags: N-terminal GST; dsDNA, one strand shown. The gist of the method: as §1

The target in assay [11] is ETV5 (Homo sapiens, UniProt P41161 1-510). Conditions: protein: recombinant; tags: N-terminal GST; dsDNA, one strand shown. The essentials: as §1
Assay [12] has as its target HSF1 (Homo sapiens, UniProt Q00613 1-529). Conditions: protein: recombinant; tags: N-terminal GST; chain copies: 3; dsDNA, one strand shown. The essentials: as §1
Assay [13] deals with T8, SPIC (Homo sapiens, UniProt Q8N5J4 1-248).
T8 sequence: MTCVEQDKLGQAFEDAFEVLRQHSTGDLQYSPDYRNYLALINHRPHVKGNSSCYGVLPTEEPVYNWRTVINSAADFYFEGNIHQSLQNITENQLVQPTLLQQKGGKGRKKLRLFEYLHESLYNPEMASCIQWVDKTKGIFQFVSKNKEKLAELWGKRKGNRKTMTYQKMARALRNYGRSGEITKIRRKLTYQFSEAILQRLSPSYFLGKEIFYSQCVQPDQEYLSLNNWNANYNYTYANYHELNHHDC
The following applies: protein: recombinant; tags: N-terminal GST; dsDNA, one strand shown. The essentials:
as §1

The target of assay [14] is ELF4 (Homo sapiens, UniProt Q99607 1-663). Conditions: protein: recombinant; tags: N-terminal GST; dsDNA, one strand shown. The essentials:
as §1

Assay [15] addresses T9, ELK4 (Homo sapiens, UniProt P28324-2 1-405).
T9 sequence: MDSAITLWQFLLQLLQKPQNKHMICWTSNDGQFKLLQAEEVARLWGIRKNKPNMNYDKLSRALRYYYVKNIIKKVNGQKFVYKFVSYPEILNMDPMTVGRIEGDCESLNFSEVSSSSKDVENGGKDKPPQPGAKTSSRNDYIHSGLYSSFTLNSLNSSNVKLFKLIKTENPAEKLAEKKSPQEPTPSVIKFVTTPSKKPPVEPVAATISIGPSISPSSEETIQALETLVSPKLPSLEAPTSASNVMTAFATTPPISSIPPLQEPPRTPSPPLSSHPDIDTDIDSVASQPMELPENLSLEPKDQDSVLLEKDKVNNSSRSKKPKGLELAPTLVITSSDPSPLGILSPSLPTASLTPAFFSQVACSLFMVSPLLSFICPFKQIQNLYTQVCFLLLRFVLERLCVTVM
The following applies: protein: recombinant; tags: N-terminal GST; dsDNA, one strand shown. The gist of the method:
as §1

In assay [16] the target is T10, ETV2 (Homo sapiens, UniProt O00321 1-342).
T10 sequence: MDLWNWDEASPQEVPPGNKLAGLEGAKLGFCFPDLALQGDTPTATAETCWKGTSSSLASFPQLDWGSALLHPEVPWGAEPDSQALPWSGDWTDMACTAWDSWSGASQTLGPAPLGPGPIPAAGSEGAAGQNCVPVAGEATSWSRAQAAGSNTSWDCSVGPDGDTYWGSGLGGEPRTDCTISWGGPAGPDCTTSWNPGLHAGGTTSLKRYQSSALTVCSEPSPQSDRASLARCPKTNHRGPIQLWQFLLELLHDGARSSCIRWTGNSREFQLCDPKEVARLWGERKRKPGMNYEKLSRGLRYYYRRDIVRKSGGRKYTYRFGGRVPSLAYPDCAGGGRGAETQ
Conditions: protein: recombinant; tags: N-terminal GST; dsDNA, one strand shown. The essentials: as §1

The target of assay [17] is T11, ELF3 (Homo sapiens, UniProt P78545 1-371).
T11 sequence: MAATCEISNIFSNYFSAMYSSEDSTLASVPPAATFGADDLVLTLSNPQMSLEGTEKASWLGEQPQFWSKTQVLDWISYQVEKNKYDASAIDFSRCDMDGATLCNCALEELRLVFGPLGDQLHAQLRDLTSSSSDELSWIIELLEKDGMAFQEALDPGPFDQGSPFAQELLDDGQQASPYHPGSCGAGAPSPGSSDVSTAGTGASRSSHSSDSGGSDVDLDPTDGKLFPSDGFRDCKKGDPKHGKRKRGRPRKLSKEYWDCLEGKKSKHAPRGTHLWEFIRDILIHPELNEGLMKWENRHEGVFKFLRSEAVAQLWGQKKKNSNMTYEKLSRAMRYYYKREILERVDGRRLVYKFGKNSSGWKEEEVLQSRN
The following applies: protein: recombinant; tags: N-terminal GST; dsDNA, one strand shown. The essentials: as §1

For assay [18], the target named is ETV1 (Homo sapiens, UniProt P50549 1-477). Conditions: protein: recombinant; tags: N-terminal GST; dsDNA, one strand shown. The essentials:
as §1

ELF1, sequence (P32519 whole entry): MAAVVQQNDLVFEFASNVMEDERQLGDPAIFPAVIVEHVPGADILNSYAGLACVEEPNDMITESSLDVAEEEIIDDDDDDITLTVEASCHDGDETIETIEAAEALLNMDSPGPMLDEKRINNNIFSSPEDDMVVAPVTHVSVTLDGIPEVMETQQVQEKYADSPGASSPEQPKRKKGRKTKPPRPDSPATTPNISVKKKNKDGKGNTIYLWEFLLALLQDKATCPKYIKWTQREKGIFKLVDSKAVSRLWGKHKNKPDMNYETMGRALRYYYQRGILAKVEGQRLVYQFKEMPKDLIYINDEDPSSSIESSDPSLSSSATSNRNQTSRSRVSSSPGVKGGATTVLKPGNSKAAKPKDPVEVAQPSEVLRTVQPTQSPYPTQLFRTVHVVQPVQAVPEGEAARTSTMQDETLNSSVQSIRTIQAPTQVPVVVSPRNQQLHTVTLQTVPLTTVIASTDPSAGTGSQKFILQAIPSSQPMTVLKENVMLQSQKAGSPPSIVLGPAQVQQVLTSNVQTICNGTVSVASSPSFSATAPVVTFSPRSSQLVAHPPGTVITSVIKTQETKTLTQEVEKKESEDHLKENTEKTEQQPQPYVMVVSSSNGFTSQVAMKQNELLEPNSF
ETV1, sequence (P50549 whole entry): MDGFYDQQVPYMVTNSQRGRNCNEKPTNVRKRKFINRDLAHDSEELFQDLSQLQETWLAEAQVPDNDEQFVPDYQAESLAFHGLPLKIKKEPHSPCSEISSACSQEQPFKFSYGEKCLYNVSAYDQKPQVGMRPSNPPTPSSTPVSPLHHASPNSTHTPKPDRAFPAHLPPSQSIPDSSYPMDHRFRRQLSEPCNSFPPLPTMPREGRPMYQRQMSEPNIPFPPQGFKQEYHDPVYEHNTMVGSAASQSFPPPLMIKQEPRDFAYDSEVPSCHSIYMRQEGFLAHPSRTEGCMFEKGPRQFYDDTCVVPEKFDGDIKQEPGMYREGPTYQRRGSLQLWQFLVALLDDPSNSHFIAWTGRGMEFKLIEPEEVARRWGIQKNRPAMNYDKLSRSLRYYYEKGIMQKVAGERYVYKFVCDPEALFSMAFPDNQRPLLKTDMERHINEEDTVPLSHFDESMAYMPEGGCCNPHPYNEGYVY
ELF4, sequence (Q99607 whole entry): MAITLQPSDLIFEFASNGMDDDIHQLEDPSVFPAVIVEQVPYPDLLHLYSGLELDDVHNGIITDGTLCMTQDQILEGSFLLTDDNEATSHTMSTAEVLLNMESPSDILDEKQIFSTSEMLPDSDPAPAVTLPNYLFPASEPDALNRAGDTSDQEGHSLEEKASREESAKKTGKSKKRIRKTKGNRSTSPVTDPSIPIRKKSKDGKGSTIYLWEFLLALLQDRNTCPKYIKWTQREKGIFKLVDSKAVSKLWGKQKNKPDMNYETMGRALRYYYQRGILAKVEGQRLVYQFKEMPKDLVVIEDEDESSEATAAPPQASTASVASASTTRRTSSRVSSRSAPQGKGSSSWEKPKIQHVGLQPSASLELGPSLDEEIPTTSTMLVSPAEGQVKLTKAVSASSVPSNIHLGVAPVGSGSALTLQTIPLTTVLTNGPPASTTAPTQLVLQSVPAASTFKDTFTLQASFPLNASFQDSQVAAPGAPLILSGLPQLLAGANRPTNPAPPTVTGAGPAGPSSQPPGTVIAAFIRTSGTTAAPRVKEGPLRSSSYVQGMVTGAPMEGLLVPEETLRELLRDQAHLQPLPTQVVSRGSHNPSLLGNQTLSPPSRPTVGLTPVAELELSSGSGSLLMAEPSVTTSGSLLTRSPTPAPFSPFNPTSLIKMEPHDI
SPIB, sequence (Q01892 whole entry): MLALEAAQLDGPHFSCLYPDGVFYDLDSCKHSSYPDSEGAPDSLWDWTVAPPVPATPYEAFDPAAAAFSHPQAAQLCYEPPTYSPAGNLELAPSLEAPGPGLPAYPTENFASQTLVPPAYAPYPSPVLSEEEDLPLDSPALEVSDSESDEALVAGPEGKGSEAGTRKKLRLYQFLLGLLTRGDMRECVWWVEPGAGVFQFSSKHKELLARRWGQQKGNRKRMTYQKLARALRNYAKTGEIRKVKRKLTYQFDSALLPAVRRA
HSF1, sequence (Q00613 whole entry): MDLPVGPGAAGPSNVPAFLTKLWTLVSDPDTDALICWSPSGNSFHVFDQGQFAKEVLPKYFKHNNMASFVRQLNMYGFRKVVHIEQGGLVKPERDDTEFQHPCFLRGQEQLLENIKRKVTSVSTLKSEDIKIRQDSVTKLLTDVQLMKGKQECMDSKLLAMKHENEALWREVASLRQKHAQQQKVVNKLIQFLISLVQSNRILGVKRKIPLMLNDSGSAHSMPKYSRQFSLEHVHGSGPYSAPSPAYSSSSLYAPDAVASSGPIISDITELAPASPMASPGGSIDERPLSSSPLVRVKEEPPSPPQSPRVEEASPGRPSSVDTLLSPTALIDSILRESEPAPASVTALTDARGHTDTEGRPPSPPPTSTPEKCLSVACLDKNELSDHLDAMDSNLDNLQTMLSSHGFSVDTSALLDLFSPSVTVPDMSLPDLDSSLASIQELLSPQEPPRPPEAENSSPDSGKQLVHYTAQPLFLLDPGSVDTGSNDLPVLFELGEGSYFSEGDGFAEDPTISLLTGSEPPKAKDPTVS
ETV5, sequence (P41161 whole entry): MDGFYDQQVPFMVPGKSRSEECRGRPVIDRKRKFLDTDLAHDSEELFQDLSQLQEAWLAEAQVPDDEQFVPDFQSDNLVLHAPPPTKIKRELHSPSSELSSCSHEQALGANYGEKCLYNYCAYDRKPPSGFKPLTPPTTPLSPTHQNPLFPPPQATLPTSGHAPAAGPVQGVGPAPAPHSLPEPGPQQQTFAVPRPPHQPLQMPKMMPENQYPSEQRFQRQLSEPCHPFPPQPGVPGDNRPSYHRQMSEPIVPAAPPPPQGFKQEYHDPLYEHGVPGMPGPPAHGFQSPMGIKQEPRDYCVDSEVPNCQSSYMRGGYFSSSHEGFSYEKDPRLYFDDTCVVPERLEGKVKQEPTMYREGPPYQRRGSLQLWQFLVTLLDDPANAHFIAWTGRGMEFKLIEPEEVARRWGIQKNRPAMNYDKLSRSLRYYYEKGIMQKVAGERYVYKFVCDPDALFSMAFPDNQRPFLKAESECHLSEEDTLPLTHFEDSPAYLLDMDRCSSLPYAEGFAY

As for GGAAAT, the binding signal in assay [1] was 2.51 fold enrichment (6-mer frequency, TF over GST control); in assay [2], 2.64 fold enrichment (6-mer frequency, TF over GST control); in assay [3], 2.39 fold enrichment (6-mer frequency, TF over GST control); in assay [4], 3.22 fold enrichment (6-mer frequency, TF over GST control); in assay [5], 2.39 fold enrichment (6-mer frequency, TF over GST control); in assay [6], 3.06 fold enrichment (6-mer frequency, TF over GST control). Moreover, the binding signal is 2.6 fold enrichment (6-mer frequency, TF over GST control) in assay [7]; 2.88 fold enrichment (6-mer frequency, TF over GST control) in assay [8]; 2.69 fold enrichment (6-mer frequency, TF over GST control) in assay [9]; 4 fold enrichment (6-mer frequency, TF over GST control) in assay [10]; 3.05 fold enrichment (6-mer frequency, TF over GST control) in assay [11]; 1.29 fold enrichment (6-mer frequency, TF over GST control) in assay [12]. The binding signal in [13] is 2.47 fold enrichment (6-mer frequency, TF over GST control); in [14] it was 2.4 fold enrichment (6-mer frequency, TF over GST control); in assay [15], 2.13 fold enrichment (6-mer frequency, TF over GST control); in [16], 2.4 fold enrichment (6-mer frequency, TF over GST control); in assay [17], 2.74 fold enrichment (6-mer frequency, TF over GST control); in assay [18], 2.69 fold enrichment (6-mer frequency, TF over GST control).
